From PubChem BioAssay AID1304 (The Scripps Research Institute Molecular Screening Center, 2008)
Screen size: about 220,000 compounds; about 800 (0.36%) were called active. What follows is part of a selection rich in actives, with near analogues and random picks from the rest. A number with no mark means an inactive call. No stated cut-off is given here; in the data, active means activation above about 33% (passing the limit was not always enough); inactive means the rest.

Molecular target: Neuropeptide Y receptor type 1 (Homo sapiens) (UniProt P25929)
Experiment: NPY-Y1 receptor potentiators or agonists, primary screen, cell-based (AID 1304);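 further: cells stimulated with NPY at EC10 then isoproterenol at EC100; 0% = low agonist plus stimulus and 100% = saturating agonist plus stimulus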
Settings: NPY-Y1 expressing cells, potentiator/agonist activation; at 3.6 µM; active compounds read high

Sequence of Neuropeptide Y receptor type 1 (Homo sapiens) (P25929 whole entry, looked up): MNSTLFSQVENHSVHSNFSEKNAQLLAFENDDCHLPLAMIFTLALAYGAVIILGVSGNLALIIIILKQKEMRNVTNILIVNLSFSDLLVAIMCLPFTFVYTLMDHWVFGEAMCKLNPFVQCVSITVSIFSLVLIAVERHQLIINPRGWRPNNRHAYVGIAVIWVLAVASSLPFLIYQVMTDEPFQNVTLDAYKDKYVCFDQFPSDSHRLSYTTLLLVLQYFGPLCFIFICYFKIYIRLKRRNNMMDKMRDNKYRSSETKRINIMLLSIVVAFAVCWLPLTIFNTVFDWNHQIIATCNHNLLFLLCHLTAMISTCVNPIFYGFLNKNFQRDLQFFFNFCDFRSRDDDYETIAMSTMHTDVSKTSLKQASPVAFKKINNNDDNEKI

| Structure (SMILES) | activation |
| --- | --- |
| CCOc1ccc(/C=N/OCC(=O)NCc2cccs2)cc1 | -0.95% |
| Cc1ccc(C)c(Cn2cnc3c(oc4ccccc43)c2=O)c1 | -12.5% |
| CN(C)Cc1c(O)ccc2occ(C(O)c3ccccc3)c12 (stereo not drawn) | 105% (active) |
| Cn1nc(C(F)(F)F)cc1C(=O)O | -6.07% |
| CCc1ccc2nc(Nc3ncc(C(C)=O)c(C)n3)nc(C)c2c1 | 9.28% |
| CC(=O)NC(=S)NNC(=O)c1ccc(Br)cc1 | -6.38% |
| Cc1ccccc1NC(=O)NNC(=O)OC(C)(C)C | -4.21% |
| Nc1nc(O)c(CC(=O)O)s1 | -3.67% |
| COCCCNC(=S)N1CCCC(c2nc3cc(C)c(C)cc3[nH]2)C1 (stereo not drawn) | 8.07% |
| C=CCOc1ccc(/C=C2\SC(=S)N(CCC(=O)O)C2=O)cc1 | 6.81% |
| CC(O)CNCCOc1cccc(Oc2ccccc2)c1 (stereo not drawn) | -10% |
| O=C(CC1SCCNC1=O)Nc1ccc(Cl)c(Cl)c1 (stereo not drawn) | 8.97% |
| CC1CCCCC1NC(=O)CN1CCC(O)(c2ccc3c(c2)OCO3)CC1 (stereo not drawn) | 3.89% |
| Nc1nc(SCc2ccc([N+](=O)[O-])cc2)c2ncn(C3OC(CO)C(O)C3O)c2n1 (stereo not drawn) | -25.4% |
| O=C(NCCCN1CCN(Cc2ccccc2)CC1)C1CCN(S(=O)(=O)N2CCCC2)CC1 | -28.8% |
| C/C(=N\NC(=O)c1ccc(CSc2nc(C)cc(C)n2)cc1)C1CCCCC1 | 1.93% |
| Cc1nnc(SCC2=C(C(=O)O)N3C(=O)C(NC(=O)Cn4nc(C)c(Cl)c4C)C3SC2)s1 (stereo not drawn) | -9.62% |
| Cc1coc2c(O)cc3c(c12)OC1(N2CCCCC2)C(=O)NCCCC31 (stereo not drawn) | 90.8% (active) |
| C#CCOCCOCCOCCNc1nc(N2CCN(C(=O)[C@H](CCCCN)n3cc([C@@H](N)C(C)CC)nn3)CC2)nc(N2CCN(C(=O)[C@H](Cc3ccc(O)cc3)n3cc([C@@H](N)C(C)CC)nn3)CC2)n1 (stereo partly drawn) | 111% (active) |
| O=C(NCCc1csc(-c2ccccc2)n1)c1ccccc1F | -10.8% |
| CCS(=O)(=O)N1CCN(C(=O)c2cccs2)CC1 | 3.05% |
| O=C(Cc1cccc2ccccc12)NNC(=O)Nc1ccc(Cl)cc1 | 5.16% |
| Cc1ccc(C(=O)N2CCN(C(=O)N3CCOCC3)CC2)cc1 | -5.88% |
| Cc1ccc(OCC(=O)c2cc(C)n(Cc3ccco3)c2C)c([N+](=O)[O-])n1 | 1.91% |

| Structure (SMILES) | activation |
| --- | --- |
| CC(=O)N1CC[n+]2c(-c3ccc([N+](=O)[O-])cc3)csc21 | 13.5% |
| CCOC(=O)C1CCN(C(=O)Nc2ccc(C)c(Cl)c2)CC1 | 2.62% |
| Cc1c(CN2CCCCC2)c(O)n(CCO)c(=O)c1C#N | 10.5% |
| O=C(Nc1ccccc1C(F)(F)F)c1cc(-c2ccc(O)cc2)on1 | 42.6% (active) |
| COc1ccccc1N(C)S(=O)(=O)c1ccc(Cl)c(C(=O)N2CCC(C(N)=O)CC2)c1 | 29.7% |
| O=C(CCCN1C(=O)c2ccccc2C1=O)Oc1ccc(Cl)cc1 | -9.31% |
| CC1(C)CC(=O)C=C(N2CCOCC2)C1 | 11.6% |
| O=[N+]([O-])c1cc(Cl)cc(/C=N/NC(=S)Nc2cc(S(=O)(=O)N3CCOCC3)ccc2Cl)c1O | 77.5% (active) |
| O=C1c2cccc3cccc(c23)N1CN1CCN(c2ccccn2)CC1 | 11.2% |
| Oc1ccc(/C=N/Nc2ccc(C(F)(F)F)cn2)cc1O | 54.9% (active) |
| Cc1cnc(C(=O)OCC(=O)N2CCc3ccccc32)cn1 | -19.3% |
| Cc1nnsc1C(=O)N/N=C/c1ccccc1Cl | -6.23% |
| O=C(CCn1ccc([N+](=O)[O-])n1)Nc1nccs1 | 7.17% |
| COCCNC(=O)/C(C#N)=C/c1nc(N(C)C)n(-c2ccc(F)cc2)c1Cl | 0.95% |
| Cc1cc(-c2nnc(CCC(=O)NC(c3ccccc3)c3ccccc3)o2)no1 | -1.1% |
| CCOc1ccc2c(=O)c(-c3ccc4c(c3)OCCCO4)c(C)oc2c1 | 2.42% |
| O=C(Nc1cccc(S(=O)(=O)Nc2ccc(Cl)cc2)c1)c1ccc2c(c1)OCCO2 | 43.8% (active) |
| O=C(O)/C=C/C(=O)Nc1ccc(F)cc1F | -9.35% |
| O=C(Nc1ccc(Cl)cn1)c1ccc2c(c1)OCCO2 | -6.11% |
| Cc1cccc(C)c1Nc1c(-c2ccccc2O)nc2ncccn12 | 80.8% (active) |
| O=C(COc1ccc([N+](=O)[O-])cc1)Nc1ccc(N2CCCC2)cc1 | -4.81% |
| Cc1ccc(NC(=O)CC(=O)Nc2ccc(C)cc2)cc1 | -0.47% |
| CCn1c2ccccc2c2cc(NC(=O)Nc3ccc([N+](=O)[O-])cc3C)ccc21 | 45.6% (active) |
| O=[N+]([O-])c1ccc(N2CCN(CC(O)COc3ccccc3)CC2)cc1 (stereo not drawn) | 20.4% |

| Structure (SMILES) | activation |
| --- | --- |
| COc1ccccc1OCCNC(=O)c1cc([N+](=O)[O-])cc([N+](=O)[O-])c1 | 1.67% |
| CCC(CC)C(=O)N1CCN(c2cccc(C)c2C)CC1 | -14.7% |
| Cc1nccn1CCC1CCCCN1C(=O)CCc1nnc(-c2ccsc2)o1 (stereo not drawn) | 5.94% |
| CCn1c2ccccc2c2cc(NC(=O)CNC)ccc21 | -3.25% |
| O=C(Nc1ccc2c(c1)CCC2)c1cccc(S(=O)(=O)Nc2ccccc2Cl)c1 | 54.9% (active) |
| CCOc1ccc(C(=O)NC(=S)Nc2ccc(NC(=O)C(C)C)cc2)cc1[N+](=O)[O-] | -12.8% |
| CCCCN1C(=S)NC[C@@H]1C(C)CC (stereo partly drawn) | -11.4% |
| O=C(Nc1nnc(Cc2ccc(Cl)cc2)s1)c1ccncc1 | -10.8% |
| CCOC(=O)C1(CC2CCCCO2)CCN(Cc2nc(-c3cccs3)oc2C)CC1 (stereo not drawn) | 1.86% |
| CSc1nc(-c2ccco2)nn1C(=O)CCc1ccccc1 | -13.4% |
| COc1ccc(C(=O)COC(=O)c2nn(C)c(=O)c3ccccc23)c(OC)c1 | -10.6% |
| Cc1ccc(NC(=O)Nc2cccc(C(F)(F)F)c2)nc1 | 1.1% |
| O=C(c1cccc(S(=O)(=O)Nc2ccccc2Cl)c1)N1CCN(C(=O)c2ccco2)CC1 | 0.65% |
| COc1ccc(C(=O)C2CCCN(Cc3cccn3-c3ccccn3)C2)c(C)c1 (stereo not drawn) | 79.6% (active) |
| Clc1ccc(C2=CSC3=Nc4cccc5cccc(c45)N23)cc1 | -26.6% |
| CCOC(=O)c1cnc2ccc(F)cc2c1Nc1ccc2c(c1)OCCO2 | -7.89% |
| CN(C)NC(=O)C(NC(=O)c1ccc(N)cc1)C12CC3CC(CC(C3)C1)C2 (stereo not drawn) | 5.39% |
| O=c1oc(-c2ccco2)nc2sc3c(c12)CCCCC3 | 9.25% |
| COC(=O)C1=C(C(=O)OC)C2(OC1c1ccc(Br)cc1)C(=O)c1ccccc1C2=O (stereo not drawn) | 2.63% |
| O=C(NCc1ccccc1)C1=C[C@@H](c2ccc(C(F)(F)F)cc2)C[C@@H](OCc2ccc(CO)cc2)O1 | -2.07% |
| CO/N=C/c1cn(-c2ccc(Cl)cc2)nn1 | -2.97% |
| Cc1cccc(OCC(O)CN2CCN(CCN3C(=O)c4cccc5cccc(c45)C3=O)CC2)c1C (stereo not drawn) | 38.1% (active) |
| Cc1cc(C)c(NC(=O)c2oc3ccccc3c2COc2ccccc2)c(C)c1 | -49.2% |
| COC(=O)c1cc(S(=O)(=O)N2CCC(C(N)=O)CC2)oc1C | -1.47% |

| Structure (SMILES) | activation |
| --- | --- |
| Nc1c(-c2cccc(Cl)c2)cnn1-c1cccc([N+](=O)[O-])c1 | 43.2% |
| C#CCOCCOCCOCCNc1nc(N2CCN(C(=O)[C@H](Cc3ccc(O)cc3)n3cc(C(N)CC(C)C)nn3)CC2)nc(N2CCN(C(=O)[C@H](CCC(=O)O)n3cc(C(N)[C@H](C)CC)nn3)CC2)n1 (stereo partly drawn) | -15% |
| COc1ccccc1C(c1nnnn1CC1CCCO1)N1CCN(c2ccccc2)CC1 (stereo not drawn) | 12.6% |
| COc1cc(C(=O)Nc2cc(C(F)(F)F)ccc2N2CCOCC2)ccc1O | -20.3% |
| CC(C)(C)NC(=O)COc1ccc(CNc2ccc3[nH]c(=O)[nH]c3c2)cc1 | 2.35% |
| Nc1nc(SCC(=O)NNc2c(Cl)cc(Cl)cc2Cl)n[nH]1 | 3.91% |
| COCCCNC(=O)c1ccc(CNS(=O)(=O)c2ccc(NC(C)=O)cc2)cc1 | 36.8% (active) |
| CC(C)(C)C(=O)NNC(=O)c1ccc(Oc2cc(Cl)cc(Cl)c2)o1 | -7.64% |
| COc1ccc2[nH]c3ccc(OC)cc3c2c1 | 64.7% (active) |
| O=c1c(-c2ccccc2)coc2cc(O)ccc12 | 2.99% |
| COc1cccc2cc(S(=O)(=O)c3ccc(C)cc3)/c(=N/NS(=O)(=O)c3ccc(C)cc3)oc12 | 2.71% |
| OC(COCc1ccco1)CN1CCN(c2ccccc2)CC1 (stereo not drawn) | 9.46% |
| O=C(Nc1ccccc1)Nc1ccc(C(F)(F)F)cn1 | 5.1% |
| COC(=O)c1c(C(=O)OC)c2n(c1C)CCS2 | -0.93% |
| CCOC(=O)CN(C(=O)COc1nc(-c2ccccc2)cc(C)c1C#N)c1ccc(F)cc1 | -29.2% |
| CCOC(=O)c1[nH]ncc1CN1CCCC(C(=O)c2ccc(OC)cc2C)C1 (stereo not drawn) | -0.54% |
| S=c1[nH]nc(-c2cc(-c3ccsc3)n[nH]2)n1-c1ccccc1 | -8.71% |
| O=S1(=O)C=C(SCCN2CCCC2)c2ccccc21 | 19% |
| Cc1ccccc1NCC(=O)N/N=C\c1ccc([N+](=O)[O-])s1 | 39.4% (active) |
| Cc1cc(C)nc(NC(=O)Nc2ccccc2C(F)(F)F)n1 | -11.5% |
| Cc1ccc(NC(=O)/C(=C/c2ccc([N+](=O)[O-])cc2)NC(=O)c2ccccc2)cc1 | 30.3% |
